# Among all 120,000 compounds or so, about 5,300 (4.4%) were called active. Inconclusive results (about 22%) are left out. Shown is part of a subset that was picked to be rich in actives. Where a call stands in place of a potency, no number is given. A number with no mark means an inactive call. Calls come from the whole dose curve; as a rule, active = well fitted inhibition curve with a large enough effect; inconclusive = small, poorly fitted or top-dose-only effect; inactive = no such curve, though single readings can be large or run the other way.
# Assay: qHTS Primary assay for Inhibitors of Plasmodium falciparum Dd2 growth in vitro; note: nearly all actives have a fitted effect of over 65% in size
# Details: P. falciparum Dd2 growth, SYBR Green, 72 h; series mostly up to 28.9 µM
# In short: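 Readout: SYBR Green fluorescence, 485 nm excitation, 535 nm emission, after ~16 h lysis at 37C. Before that, Dd2-infected red cells (2.5% hematocrit) grew 72 h with compound, 29 uM top final concentration.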
# Potency is the fitted concentration of half-maximal effect.
SMILES,Potency,"activity, negative = inhibition"
COc1ccccc1-c1cc([C@H]2CN3CC[C@H]2C[C@@H]3CNC(=O)c2ccco2)nc(C)n1,10 µM (active),–
COc1cccc(NC(=O)c2c(OC)cc(=O)n3c2CCCC3)c1,inactive,–
COc1ccc(/C=C/c2nc(C#N)c(NCc3ccc(F)cc3)o2)cc1OC,inactive,–
COc1ccc(N2C(=O)C3(CCCCC3)C2C(=O)NCCc2ccncc2)cc1 (configuration not stated),inactive,–
N#Cc1cccc(NC(=O)NC[C@H]2C[C@@H]3CCN2C[C@@H]3CN2CCN(c3ncccn3)CC2)c1,inactive,–
N#Cc1nc(/C=C/c2ccc(F)cc2)oc1NCc1ccc(F)cc1,inactive,–
COc1ccccc1C(=O)N1CCCN(CCc2ccccc2)c2ccccc21,11.2 µM (active),–
COC(=O)CCNC(=O)C1c2ccccc2C(=O)N(CC(C)C)C12CCCC2 (configuration not stated),inactive,–
COc1ccccc1C(=O)Nc1ccc2c(c1)CN(Cc1ccccc1)C(=O)C(C)O2 (configuration not stated),inactive,–
Cc1ccc(C)c(N2CCN(CCCNC(=O)Nc3ccc(Cl)cc3)CC2)c1,10 µM (active),–
CCc1ccc(CNC(=O)c2cc3c(=O)n(CC)c4ccccc4c3s2)cc1,inactive,–
Cc1oc2ccn(Cc3cccc(F)c3)c(=O)c2c1C(=O)NCc1cccnc1,inactive,–
Cc1nc(CCNC(=O)C2CCCN(c3nc(-c4ccccc4)nc4c3CCC4)C2)n[nH]1 (configuration not stated),inactive,–
COc1cccc(-c2n[nH]c3c2C(c2cccc(O)c2)N(C)C3=O)c1 (configuration not stated),inactive,–
Cc1nc(N2CCOCC2)c2c(C(=O)NCc3cccc(Cl)c3)c(C)oc2n1,inactive,–
CCCOc1ccc(C2c3c(-c4ccccc4O)n[nH]c3C(=O)N2Cc2cccnc2)cc1 (configuration not stated),inactive,–
O=C(O)c1ccnc(-c2ccnc(NCCN3CCCCC3CO)n2)c1 (configuration not stated),inactive,–
CCCCC(CC)CNC(=O)C1CCN(S(=O)(=O)c2cccc3nsnc23)CC1 (configuration not stated),inactive,–
CCOC(=O)C1CCN(C(=O)CSc2c3c(nc4ccc(Cl)cc24)CCCC3)CC1,14.1 µM (active),–
C[C@@H](NC(=O)C[C@@H]1[C@H](O)CC[C@@H]2[C@](C)(CO)[C@H](O)CC[C@]21C)c1ccccc1,inactive,–
COc1ccc(-c2cc([C@H]3CN4CC[C@H]3C[C@@H]4CNC(=O)c3ccccc3)n(C)n2)cc1OC,11.2 µM (active),–
COc1ccc(CCNC(=O)c2c3c(nc4ccccc24)C(=O)N(C2CCCCC2)C3)cc1OC,inactive,–
O[C@@H]1C[C@@H](c2nc(Cc3ccc(F)cc3Cl)no2)N(Cc2ncc[nH]2)C1,–,-8.76% [at 44.1 µM]
CCNC(=O)N1C[C@@H]2OCC(=O)N(CCOC)[C@@H]2C1,inactive,–
C=CCN(C)C[C@H]1CN2CC[C@H]1C[C@@H]2CNC(=O)Nc1cccc(SC)c1,inactive,–
CCOC(=O)c1c(C)[nH]c(CCC(=O)Nc2ccc(OC)c(OC)c2)c1C,inactive,–
CNC(=O)[C@@H]1CN(C(=O)c2ccc3ccccc3n2)C[C@H]1COC,inactive,–

# Source: PubChem BioAssay AID1347417 (National Center for Advancing Translational Sciences (NCATS), 2020)
